Data published in PubChem BioAssay AID504329 (Southern Research Specialized Biocontainment Screening …, 2011).
In all, about 340,000 compounds went through this assay and about 1,000 (0.29%) were called active. A selection follows. Potency and affinity values are given separately. A number with no mark means an inactive call. Cut-off read from the data, not from the text of the source: inconclusive = inhibition above about 27% without an active follow-up result; inactive = below that.

Assay: NS1A inhibition, H1N1 influenza, cell based functional assay (AID 504329)
Conditions: percent inhibition, at 12.5 µM, active compounds read high

Which inhibition does the source give for CC(C)Cc1nnc(NC(=O)c2ccncc2)s1 here?
The inhibition was 7%.

With C[C@H](CO)N1C[C@H](C)[C@@H](CN(C)S(=O)(=O)c2cccs2)Oc2ccc(NC(=O)Cc3ccccc3)cc2C1=O as the compound, how does the inhibition read?
Its inhibition is -1.59%.

For O=C(CN1C(=O)NC2(CCOc3ccccc32)C1=O)Nc1cccc(Cl)c1 (centres undefined), which inhibition is on record?
The inhibition was 3.28%.

With CC(=O)CC(=O)Nc1ccn(-c2ccccc2)n1 as the compound, how does the inhibition read?
Its inhibition is 10.6%.

For O=C(CNC(=O)c1ccco1)NCC(=O)OCC(=O)c1ccc(Cl)c([N+](=O)[O-])c1, which inhibition is on record?
The inhibition was 6.1%.

Which inhibition does the source give for O=C1OC(c2ccc(F)cc2)=N/C1=C\C=C/c1ccccc1 here?
Its inhibition is -22.8%.

For CC(C)(C)NC(=S)NC(=O)C12CCC3CC(CC(C3)C1)C2, which inhibition is on record?
The inhibition was 0.27%.

Which inhibition does the source give for CCOc1ncccc1C(=O)Nc1ccccc1N1CCOCC1 here?
Its inhibition is -4.05%.

Which inhibition does the source give for Cc1cccc(C(=O)NC(C(=O)Nc2nc(-c3ccccn3)cs2)C(C)C)c1 (centres undefined) here?
The inhibition was 15.6%.

Which inhibition does the source give for Cc1csc(NC(=O)c2cccn2C)n1 here?
The inhibition was -0.43%.

Which inhibition does the source give for Cc1ccc(C(=O)Nc2nc(-c3ccccn3)cs2)s1 here?
Its inhibition is 18.4%.

With CC(Oc1ccccc1)C(=O)Nc1nc(-c2ccccn2)cs1 (centres undefined) as the compound, how does the inhibition read?
The inhibition was 16.9%.

For COc1ccc(NC(=O)CSCc2cc(=O)n3nc(C4CC4)sc3n2)cc1, which inhibition is on record?
The inhibition was 2.59%.

For CCCCOc1c(Cl)cc(CNC(C)(C)CO)cc1OCC, which inhibition is on record?
The inhibition was -2.92%.

Which inhibition does the source give for Cc1ccc(-c2nn(C)c(=O)c3ccccc23)cc1S(=O)(=O)NCCN1CCOCC1 here?
The inhibition was -10.6%.

For O=C1C2CCCN2C(c2ccc(F)c(F)c2)N1c1cccc(Cl)c1 (centres undefined), which inhibition is on record?
The inhibition was -6.3%.

For Cc1cc(OCc2cn3cccnc3n2)ccc1Cl, which inhibition is on record?
Its inhibition is 6.77%.

For CCOc1ccc2[nH]c(=O)c(CN(Cc3ccccc3OC)C(=O)c3ccccc3)cc2c1, which inhibition is on record?
Its inhibition is 21.1%.

For CCOc1ccc(S(=O)(=O)N2CCC(C(=O)OCc3cccc(OC)c3OC)CC2)cc1, which inhibition is on record?
The inhibition was -13.5%.

With Cc1ccc(C)c(N=Nc2ccc(O)c3ncccc23)c1 as the compound, how does the inhibition read?
The inhibition was 5.69%.

Which inhibition does the source give for COc1ccc(N=Nc2ccc(O)c3ncccc23)cc1 here?
The inhibition was 2.93%.

Which inhibition does the source give for COc1ccc(C)cc1N=Nc1ccc(O)c2ncccc12 here?
Its inhibition is 6.77%.

Which inhibition does the source give for COc1cccc(N=Nc2ccc(O)c3ncccc23)c1 here?
Its inhibition is -0.21%.

With CCS(=O)(=O)c1ccc(OC)c(N=Nc2ccc(O)c3ncccc23)c1 as the compound, how does the inhibition read?
The inhibition was 9.35%.

With Cc1cccc(N=Nc2ccc(O)c3ncccc23)c1 as the compound, how does the inhibition read?
Its inhibition is 0.95%.

For O=C(NCc1ccco1)c1nn(-c2ccccc2)c(=O)c2ccccc12, which inhibition is on record?
The inhibition was 0.06%.

With O=C(COC(=O)CSc1ccc2ccccc2c1)NCc1ccc2c(c1)OCO2 as the compound, how does the inhibition read?
The inhibition was 2.14%.

With CC(C)(C)CC(C)(C)NCC(O)COc1ccc2c(c1)CCC2 (centres undefined) as the compound, how does the inhibition read?
Its inhibition is 5.01%.

With Cc1ccc(S(=O)(=O)NC2CCCCC2)c(C)c1NS(C)(=O)=O as the compound, how does the inhibition read?
The inhibition was 3.57%.

Which inhibition does the source give for Cc1ccc(-c2nn(-c3ccccc3Cl)cc2C(=O)NCC2CCCO2)cc1 (centres undefined) here?
The inhibition was -0.44%.

For COCCN(CC(=O)Nc1cccc(C)c1C)C(=O)Cc1cccs1, which inhibition is on record?
Its inhibition is -7.25%.

For Cc1cc(S(=O)(=O)N(Cc2ccccc2F)C2CC2)ccc1-n1cnnn1, which inhibition is on record?
The inhibition was 6.46%.

With O=C(Nc1ccccc1)OCN1C(=O)c2ccccc2C1=O as the compound, how does the inhibition read?
The inhibition was 2.63%.

With CC(C)(C)C(=O)O/N=C1/C(=O)N(c2ccccc2)c2ccccc21 as the compound, how does the inhibition read?
Its inhibition is -9.74%.

Which inhibition does the source give for CCc1ccc(/C=C(/C#N)C(N)=S)cc1 here?
Its inhibition is -1.52%.

For CCN(CC)c1ccc(/C=C(\C#N)C(N)=O)cc1, which inhibition is on record?
Its inhibition is 2.41%.

With CCN(CC)S(=O)(=O)c1ccc2oc(Nc3ccccc3)nc2c1 as the compound, how does the inhibition read?
The inhibition was 10.4%.

With [O-]c1c[n+](-c2ccc(-[n+]3cc([O-])on3)cc2)no1 as the compound, how does the inhibition read?
The inhibition was 3.68%.

Which inhibition does the source give for Cc1c(C)c2cccnc2c2ncccc12 here?
The inhibition was 3.77%.

For Cc1ccc2c(C)ccc(O)c2n1, which inhibition is on record?
The inhibition was -11%.

Which inhibition does the source give for Cc1cccc2cccnc12 here?
The inhibition was -13.9%.

With Cc1ccnc2c1ccc1ccccc12 as the compound, how does the inhibition read?
The inhibition was -14.1%.

With Cc1n[nH]c(=O)c2c(NC(=O)CSc3nc4ccccc4c(=O)n3-c3ccc(OC(F)F)cc3)oc(C)c12 as the compound, how does the inhibition read?
The inhibition was -4.1%.

With CC(=O)N(C)C1=Nc2ccc(Cl)cc2C(c2ccccc2)=[N+]([O-])C1 as the compound, how does the inhibition read?
Its inhibition is -5.29%.

Which inhibition does the source give for CCN(Cc1ccccc1)C(=O)COC(=O)CNS(=O)(=O)c1ccc(C)cc1 here?
Its inhibition is -5.52%.

Which inhibition does the source give for CN(NC(=O)c1ccco1)c1nc2ccccc2nc1C(F)(F)F here?
The inhibition was -6.87%.

Which inhibition does the source give for Cc1cc(-c2ccc(C)c(S(=O)(=O)Nc3cccc(CN4CCCC4)c3)c2)on1 here?
Its inhibition is -3.07%.

For COc1ccccc1NC(=O)Nc1ccccc1C(=O)NCCCN1CCOCC1, which inhibition is on record?
The inhibition was -12.4%.

Which inhibition does the source give for CCOc1ccc(N2CC(C(=O)N3CCCc4ccccc43)CC2=O)cc1 (centres undefined) here?
Its inhibition is 0.32%.

For Cc1ccc(S(=O)(=O)N2CCOCC2)cc1NC(=O)C1=NN(c2ccccc2)C(=O)CC1, which inhibition is on record?
Its inhibition is -4.05%.

For Oc1cccc(Nc2c3ccccc3nc3ccccc23)c1, which inhibition is on record?
The inhibition was 8.39%.

Which inhibition does the source give for CCN(CC)CCn1c2ccccc2c2nc3ccccc3nc21 here?
The inhibition was -13.6%.

With Cc1ccccc1N1CCN(C2CCCN(C(=O)c3snnc3C)C2)CC1 (centres undefined) as the compound, how does the inhibition read?
Its inhibition is -10.7%.

For O=CC1=C(N2CCOCC2)/C(=C\c2ccccc2)CC1, which inhibition is on record?
Its inhibition is -9.74%.

With O=C1Nc2ccc(Br)cc2/C1=N\N=C\C1=C(N2CCOCC2)C(=C/c2ccccc2)/CC1 as the compound, how does the inhibition read?
Its inhibition is 20.8%.

For Cc1ccc(S(=O)(=O)CCC(=O)OCCOc2cccc(Br)c2)cc1, which inhibition is on record?
Its inhibition is -115%.

Which inhibition does the source give for Cc1cccc(OCCOC(=O)c2c(-c3ccccc3)noc2C)c1 here?
Its inhibition is -11.5%.

Which inhibition does the source give for COc1ccc(S(=O)(=O)NCc2cccnc2)cc1NC(=O)c1ccccc1C here?
The inhibition was -8.44%.

With CS(=O)(=O)N(CC(=O)Nc1ccccc1-c1ccccc1)c1ccc(F)cc1 as the compound, how does the inhibition read?
The inhibition was 1.39%.

For O=C(Nc1cccc(Cl)c1)c1ccc(-n2cncn2)c([N+](=O)[O-])c1, which inhibition is on record?
Its inhibition is 2.4%.

With CC(C(=O)OCC(=O)c1ccccc1)N1C(=O)c2ccccc2C1=O (centres undefined) as the compound, how does the inhibition read?
Its inhibition is -4.62%.

With CC(=O)c1cc2c(cc1NC(=O)C1CCC1)OCO2 as the compound, how does the inhibition read?
The inhibition was 10.9%.

Which inhibition does the source give for Cn1c(=Nc2ccc(N3CCOCC3)cc2)ccc2ccccc21 here?
Its inhibition is -15.9%.

Which inhibition does the source give for C/C(=N\N=c1/sc2ccccc2n1C)c1ccc(N2CCOCC2)cc1 here?
The inhibition was -7.4%.

For Cn1c(N)c(C(=O)CSc2nnc3n2CCCCC3)c(=O)n(C)c1=O, which inhibition is on record?
The inhibition was -13.2%.

With CCOc1ccc(CNCCCSc2ncccn2)cc1 as the compound, how does the inhibition read?
The inhibition was 4.75%.

Which inhibition does the source give for CCOC(=O)N1CCN(C(=O)c2ccc3nc(-c4ccccc4)c(-c4ccccc4)nc3c2)CC1 here?
The inhibition was 2.02%.

With Cc1ccc(-c2csc(NC(=O)c3ccc([N+](=O)[O-])o3)n2)cc1 as the compound, how does the inhibition read?
The inhibition was 6.86%.

With O=C(Nc1nc(-c2cccs2)cs1)c1ccc([N+](=O)[O-])o1 as the compound, how does the inhibition read?
The inhibition was -3.14%.

For O=C(Nc1nc(-c2ccccn2)cs1)c1cc2ccccc2o1, which inhibition is on record?
Its inhibition is 25.1%.

For Cc1ccc(C(=O)Nc2nc(-c3cccnc3)cs2)o1, which inhibition is on record?
Its inhibition is -17%.

Which inhibition does the source give for COc1ccccc1C(=O)Nc1ccc2c(c1)n(C)c(=O)n2C here?
Its inhibition is -3.88%.

With CC(C)CN(C(=O)c1ccc(C(F)(F)F)cc1)c1c(N)n(CC(C)C)c(=O)[nH]c1=O as the compound, how does the inhibition read?
The inhibition was -4.85%.

With CCCCNC(=S)Nc1ccc2nc(N3CCN(CC)CC3)cc(C)c2c1 as the compound, how does the inhibition read?
The inhibition was 9.06%.

For COc1ccc(OCCCC(=O)Nc2ccc(OC)c(S(=O)(=O)N3CCOCC3)c2)cc1, which inhibition is on record?
The inhibition was -7.67%.

With CNC(=O)c1ccc(Nc2nnc(C)c3ccccc23)cc1 as the compound, how does the inhibition read?
Its inhibition is -2.75%.

With O=C1NCCN1CCN1C(=O)c2ccccc2NC1c1ccccc1 (centres undefined) as the compound, how does the inhibition read?
Its inhibition is -24.1%.

With CCn1c(/C=C2\C(=O)N(C(C)C)c3ccccc32)nc2ccccc2c1=O as the compound, how does the inhibition read?
The inhibition was -0.25%.

For CC(C)N1C(=O)/C(=C/c2nc3ccccc3c(=O)n2-c2ccccc2)c2ccccc21, which inhibition is on record?
Its inhibition is 27.7%.

Which inhibition does the source give for CC(C)Sc1cc(N2CCCC2)nc(-c2ccccc2)n1 here?
The inhibition was -8.52%.

For COc1ccc(CNC(=O)C2CCCN2C(=O)NC2CCCCC2)cc1 (centres undefined), which inhibition is on record?
Its inhibition is 8.99%.

For NC1=NC(=Nc2cccc(S(N)(=O)=O)c2)c2ccccc21, which inhibition is on record?
Its inhibition is -7.83%.

Which inhibition does the source give for COc1ccc(S(N)(=O)=O)cc1N(C)S(=O)(=O)c1ccccc1 here?
Its inhibition is -8.33%.

Which inhibition does the source give for O=CN1CCc2scc[n+]2-c2ccccc21 here?
The inhibition was -18.5%.

With C=CCNC(=S)N/N=C(\C)c1ccc(OC)cc1 as the compound, how does the inhibition read?
Its inhibition is 1.71%.

Which inhibition does the source give for COc1ccccc1NC(=S)Nc1ccccn1 here?
Its inhibition is -3.02%.

Which inhibition does the source give for CCCCCC(=O)N/N=C(\C)c1ccccn1 here?
The inhibition was 5.83%.

Which inhibition does the source give for C/C(Cc1ccccc1)=N\NC(=O)c1ccccn1 here?
The inhibition was -7.02%.

With C/C(=N\NC(=S)Nc1ccc(C)cc1)c1cccc(N)c1 as the compound, how does the inhibition read?
The inhibition was 3.24%.

For C=CCNC(=S)N/N=C(\C)c1cccnc1, which inhibition is on record?
Its inhibition is 1.12%.

Which inhibition does the source give for COc1ccccc1NC(=O)C/C(C)=N/NC(=O)c1ccccn1 here?
The inhibition was 12.6%.

For C/C(=N\NC(=O)CCCNc1ccc(C)cc1)c1ccccn1, which inhibition is on record?
Its inhibition is -0.81%.

With CC1(C)Oc2ccc(C(=O)NC3CCCC3)cc2N(CC(=O)NC2CCCCC2)C1=O as the compound, how does the inhibition read?
Its inhibition is -5.58%.

With Cc1cc(C)nc(Nc2ccccc2Cl)n1 as the compound, how does the inhibition read?
Its inhibition is -3.84%.

For CN(CC(=O)Nc1ccc2c(c1)OCO2)S(=O)(=O)c1ccc(F)cc1, which inhibition is on record?
Its inhibition is 0.79%.

For S=C(NCCc1ccccn1)Nc1cccc(Cl)c1, which inhibition is on record?
The inhibition was -6.8%.

For Cc1cccc(NC(=S)Nc2ccccn2)c1, which inhibition is on record?
The inhibition was 3.18%.

For S=C(NCc1ccccn1)Nc1cccc(Cl)c1, which inhibition is on record?
Its inhibition is 10.7%.

Which inhibition does the source give for C/C(=N\NC(=S)Nc1cccc(C)c1)c1ccccc1 here?
The inhibition was 2.46%.
